Compounds without any hit were thinned out: in the full panel of roughly 83,000, 20% have a hit.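 Step 1: grow cells in 96-well plates. Step 2: add test compound at a single concentration. Step 3: incubate 48 h. Step 4: record percent growth.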 Activity calls are given as the source filed them. The calls were made as follows: active = growth percent below 10; inactive = the rest.
What was measured:
Test in all cases: NCI-60 one-dose screen, 48 h (100 = growth as untreated, 0 = no growth, -100 = all killed)
Conditions in all cases: 10 µM unless noted
SK-MEL-2 melanoma = system: SK-MEL-2 melanoma
SN12C renal = system: SN12C renal
UO-31 renal = system: UO-31 renal
TK-10 renal = system: TK-10 renal
ACHN renal = system: ACHN renal
CAKI-1 renal = system: CAKI-1 renal
A498 renal = system: A498 renal
CCRF-CEM leukemia = system: CCRF-CEM leukemia
MOLT-4 leukemia = system: MOLT-4 leukemia
EKVX NSCLC = system: EKVX NSCLC

Measured: growth

COc1ccc(OC)c(Nc2nc3nonc3nc2Nc2cc(OC)ccc2OC)c1
active: ACHN renal -33.4%
inactive: SK-MEL-2 melanoma 64.5% | SN12C renal 32.3% | UO-31 renal 10.8% | TK-10 renal 36.1% | CAKI-1 renal 53% | A498 renal 60.7% | CCRF-CEM leukemia 97.8% | MOLT-4 leukemia 88.8%

C=C(C)[C@@H]1CC[C@@]2(C(=O)O)CC[C@]3(C)C(CCC4[C@@]5(C)CCC(OS(=O)(=O)c6ccccc6)C(C)(C)C5CC[C@]43C)C12 (stereo partly drawn)
inactive: SK-MEL-2 melanoma 70.3% | EKVX NSCLC 25.4% | UO-31 renal 48.5% | TK-10 renal 59.8% | ACHN renal 49.7% | A498 renal 84.2% | CCRF-CEM leukemia 62.4% | MOLT-4 leukemia 51.7%
active: CAKI-1 renal -15.5%

Cc1cc2c(F)c(Oc3ncnc(Nc4ccc(N5C[C@@H](C)N[C@@H](C)C5)cc4)c3C#N)cc(F)c2[nH]1
inactive: SK-MEL-2 melanoma 96.9% | EKVX NSCLC 78.7% | UO-31 renal 70% | TK-10 renal 70.9% | CAKI-1 renal 40.3% | A498 renal 15.6%
active: ACHN renal -12.2% | CCRF-CEM leukemia 7.66% | MOLT-4 leukemia -15.9%

O=C(CC12CC3CC(CC(C3)C1)C2)NCCOCCOCCOCCNC(=O)c1cc2c(o1)C(=O)c1ccccc1C2=O
active: SK-MEL-2 melanoma -27.6% | EKVX NSCLC -27.1% | TK-10 renal -3.88% | ACHN renal -22.4% | CAKI-1 renal -27% | MOLT-4 leukemia 7.19%
inactive: CCRF-CEM leukemia 13%

N#Cc1cnn2c(-c3ccc(Cl)cc3)nc(NCCc3ccccc3)nc12
inactive: SK-MEL-2 melanoma 89.1% | EKVX NSCLC 87.3% | TK-10 renal 102% | ACHN renal 94.2% | A498 renal 101% | CCRF-CEM leukemia 96.4% | MOLT-4 leukemia 74.2%

Nc1c(C(=O)c2ccc(Cl)s2)sc2nc3c(cc12)CCCC3
inactive: SK-MEL-2 melanoma 105% | SN12C renal 94.4% | UO-31 renal 81.2% | TK-10 renal 151% | ACHN renal 112% | CAKI-1 renal 87% | A498 renal 72% | CCRF-CEM leukemia 99.9% | MOLT-4 leukemia 99.5%

O=C(c1ccccc1)c1ccc(Cl)c([N+](=O)[O-])c1
inactive: SK-MEL-2 melanoma 95.3% | SN12C renal 97% | TK-10 renal 107% | ACHN renal 98.2% | A498 renal 57.1% | CCRF-CEM leukemia 13.5%
active: UO-31 renal -87.9% | CAKI-1 renal -2.29%

COc1ccc(/C(C)=N/NS(=O)(=O)c2ccc(C)cc2)cc1OC
inactive: SK-MEL-2 melanoma 122% | SN12C renal 109% | UO-31 renal 103% | TK-10 renal 104% | ACHN renal 103% | CAKI-1 renal 90.4% | A498 renal 87.2% | CCRF-CEM leukemia 102% | MOLT-4 leukemia 98.2%

O=C1CSC(c2ccccc2)N1c1ccccc1 (stereo not drawn)
inactive: SK-MEL-2 melanoma 74.4% | SN12C renal 101% | UO-31 renal 85.7% | TK-10 renal 110% | ACHN renal 101% | CAKI-1 renal 102% | A498 renal 61.7% | CCRF-CEM leukemia 97.1%

CCN(CC)CCCNC(=O)c1ccc(N)cc1
inactive: SK-MEL-2 melanoma 99% | EKVX NSCLC 104% | UO-31 renal 78.8% | TK-10 renal 97.8% | ACHN renal 97.3% | CAKI-1 renal 107% | A498 renal 66.3% | MOLT-4 leukemia 85.3%
active: CCRF-CEM leukemia -34.9%

CCOc1cc(N)ccc1C(=O)NCCCN(CC)CC
inactive: SK-MEL-2 melanoma 102% | EKVX NSCLC 106% | UO-31 renal 75.8% | TK-10 renal 108% | ACHN renal 94.6% | CAKI-1 renal 95.2% | A498 renal 66.5% | MOLT-4 leukemia 26.3%
active: CCRF-CEM leukemia -13.6%

COc1ccc(OC)c(Nc2nc3nonc3nc2Nc2cccc(Br)c2)c1
active: SK-MEL-2 melanoma -17.4% | UO-31 renal 3.39% | TK-10 renal 7.4% | ACHN renal -22.5% | CAKI-1 renal 0.162% | A498 renal -39.9% | MOLT-4 leukemia 3.8%
inactive: SN12C renal 12.4% | CCRF-CEM leukemia 12.4%

Cc1cc(N(CCCNc2ccnc3cc(Cl)ccc23)Cc2ccccn2)nc(N2CCOCC2)n1
inactive: SK-MEL-2 melanoma 97.9% | EKVX NSCLC 89.5% | UO-31 renal 63.9% | TK-10 renal 110% | ACHN renal 101% | CAKI-1 renal 87.8% | A498 renal 92.5% | CCRF-CEM leukemia 86%

COc1ccc(NC(=O)C(=O)c2c[nH]c3ccc(F)cc23)cc1
inactive: SK-MEL-2 melanoma 106% | SN12C renal 98.9% | UO-31 renal 96.4% | TK-10 renal 132% | ACHN renal 93.8% | CAKI-1 renal 93.1% | A498 renal 65.8% | CCRF-CEM leukemia 97.8% | MOLT-4 leukemia 90.8%

CN(CCC(=O)/C(=C\c1ccccc1)c1ccc(Cl)cc1)Cc1ccccc1
active: UO-31 renal -40.9% | ACHN renal -43.3% | CCRF-CEM leukemia -7.82% | MOLT-4 leukemia 6.05%
inactive: SK-MEL-2 melanoma 58.4% | EKVX NSCLC 86.8% | TK-10 renal 51.8% | CAKI-1 renal 22.5% | A498 renal 46.1%

— PubChem BioAssay (NCI)
